Screening results deposited in PubChem BioAssay by several laboratories.
Most compounds without a hit are left out; they make up all but 3% or so of the library.
TWEAK-Fn14 inh: blocks TWEAK-Fn14 interaction in a reporter cell assay. AID 1159606. 360,000 compounds, 2% hits. inhibition, % at 10 µM. TWEAK-stimulated Fn14 reporter cells, luciferase luminescence, 8 h; in the data active means inhibition above about 50%
LMP1 NFkB inh: reduces LMP1-driven NF-kappaB luciferase signal | LMP1-induced NF-kappaB luciferase reporter cells, luminescence | inhibition, % at 12.5 µM | 350,000 compounds, 0.69% hits | AID 504558; in the data active means inhibition above about 41%;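 further: 0% = neutral control wells and 100% = reference inhibitor control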
LGR2 antag: inhibitors of bursicon-induced Drosophila LGR2 receptor cAMP signaling | HEK293 LGR2, CRE-luciferase, bursicon-stimulated, 4 h | inhibition, % at 9.99 µM | 380,000 compounds, 0.35% hits | AID 720647;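 active means drop in luminescence signal, shown as inhibition above about 50% in the replicate tests, limit read from the data, passing the limit was not always enough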;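 further: agonist challenge used bursicon conditioned medium at about half maximal strength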
TRPM1 prom inh: inhibitors of MITF-driven TRPM1 promoter in melanoma cells; SK-MEL-5 TRPM1 promoter luciferase, 24 h; inhibition, % at 12.5 µM; 330,000 compounds, 0.83% hits;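 active means mean inhibition across replicates of 60% or more, whatever share of single replicates reaches that level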
TROY NFkB inh: blocks TROY-dependent signaling in reporter cells; Q293 LMP1-TROYcd NF-kB luciferase reporter, 4 h; inhibition, % at 10 µM; 360,000 compounds, 0.98% hits; AID 1347056;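 active means compounds whose plate-normalised and pattern-corrected inhibition of the luciferase reporter signal at the single screening dose is 50% or more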
MITF act: MITF TRPM1 promoter activation in melanoma cells. SK-MEL-5 TRPM1-promoter luciferase, 24 h; % of positive control, neutral wells = 0. activation, % at 12.5 µM. 300,000 compounds, 0.75% hits;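 active means mean activation of at least 80% with every replicate also reaching 80%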;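 further: 0% = neutral control wells and 100% = parthenolide positive control wells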
The depositor's hits bear a star; . = no result given.

SMILES	TWEAK-Fn14 inh	LMP1 NFkB inh	LGR2 antag	TRPM1 prom inh	TROY NFkB inh	MITF act
CSc1nc2ccc(NC(=O)c3cccs3)cc2s1	-43	-58	-79	-91	-107	90*
O=C(CSc1ccc(C(F)(F)F)cn1)Nc1ccccc1	-19	-23	2	-4	-34	2
Nc1cc2c(cc1Br)[nH]c(=O)c1ccccc12	24	-109	.	93*	-7	-93
C[C@@H]1CN([C@@H](C)CO)C(=O)c2cc(NC(=O)Nc3ccc4c(c3)OCO4)ccc2O[C@@H](C)CCCCO[C@@H]1CN(C)C(=O)Nc1ccccc1	.	.	-10	.	.	.
COc1ccc(C[C@@H]2CCc3cnnn3COC[C@H](C(C)C)NC2=O)cc1	.	.	0	.	.	.
C(=Cc1cnc2ccccc2n1)c1ccc2c(c1)OCO2	98*	80*	99*	.	81*	.
C[C@H](CO)N1C[C@H](C)[C@H](CN(C)C(=O)Nc2ccc(C(F)(F)F)cc2)Oc2c(NC(=O)CCCCCC(=O)Nc3ccccc3N)cccc2C1=O	.	.	4	.	.	.
CC=Cc1ccc2n(c1=O)C[C@@H]1N[C@H]2[C@H](C(=O)NC2CCCCC2)[C@H]1CO (mixture of isomers)	.	.	14	.	.	.
CCC(=O)N1CCN(c2ccc(NC(=O)c3ccco3)cc2Cl)CC1	-36	-4	-2	-27	-19	28
CC(C)c1nc(N2CCN(C(=O)c3ccco3)CC2)c(C#N)c2c1COC(C)(C)C2	-1	-8	-2	24	30	-27
Nc1ccc(Oc2ccc3nc(-c4ccccc4)c(-c4ccccc4)nc3c2)cc1	.	-43	.	-8	.	13
COC(=O)c1ccccc1NC(=O)c1ccccc1OC	-3	19	.	-13	3	13
C[C@@H]1CN([C@@H](C)CO)C(=O)CCCn2cc(nn2)CO[C@@H]1CN(C)Cc1ccc(C(=O)O)cc1	.	.	2	.	.	.
O=C1CSc2ccc(C(=O)Nc3cccc(S(=O)(=O)Nc4ccc(Br)cc4)c3)cc2N1	98*	15	10	33	82*	-30
Cc1cc(C(=O)CN2C(=O)c3ccccc3S2(=O)=O)c(C)n1-c1ccccc1	94*	74*	.	81*	0	-79
CC1=C(SCc2ccccc2)C(=O)c2ccccc2C1=O	88*	-1	27	70*	38	-70
COc1ccc(/C=N/NC(=O)c2cc(-c3ccc4c(c3)OCO4)n[nH]2)cc1OC	52*	-17	-15	-10	-28	9
Cc1noc(C)c1S(=O)(=O)N(C)C[C@H]1OCCCC[C@@H](C)Oc2ccc(NC(=O)Nc3ccccc3)cc2C(=O)N([C@@H](C)CO)C[C@H]1C	.	.	1	.	.	.
C/C(=N/OC(=O)C1CC1)c1cc(-c2ccc(Cl)cc2)no1	-18	-21	-91	-77	-69	89*
C[C@H](NC(=O)C[C@H]1C[C@@H]2c3cc(NC(=O)CN(C)C)ccc3O[C@@H]2[C@@H](CO)O1)c1ccccc1	.	.	3	.	.	.
Cc1onc(-c2ccccc2)c1C(=O)N/N=C/c1ccc([N+](=O)[O-])s1	30	5	10	65*	12	-67
COc1ccc(CCNC(=O)c2cc3c(=O)n4cccc(C)c4nc3n(CCCN3CCOCC3)c2=N)cc1	-8	-42	-13	73*	-4	-73
CC1=NN(S(=O)(=O)c2ccc(Cl)cc2Cl)C(=O)c2ccccc2O1	68*	-5	4	3	1	-4
CCCCCCCCCC[n+]1cccc2c3ccccc3ccc21	73*	30	76*	101*	51*	-100
CCCC(=O)Nc1ccc(NC(=O)c2ccco2)c(OC)c1	4	-22	-68	-84	-20	88*
CC(C)c1ccc(/C=N/NC(=O)c2ccc(-n3cnnn3)cc2)cc1	65*	21	11	-8	26	10
O=C(/C=C/Nc1ccc([N+](=O)[O-])cc1Br)c1cccc2ccccc12	28	-66	-72	-110	38	115*
CCC(=O)N1[C@H](CO)[C@H](c2ccc(-c3ccc(F)cc3)cc2)[C@@H]1CN(C)C(C)=O	.	.	6	.	.	.
O=C(CC1CC1)Nc1ccc2c(c1)[C@@H]1C[C@@H](CC(=O)NC3CCCC3)O[C@H](CO)[C@@H]1O2	.	.	0	.	.	.
